Shown are actives, neighbours in structure and some others; about 3.9% of the full set was active somewhere.
HT1080 IDH1KD tx = kills HT-1080 cells with IDH1 knockdown; HT-1080 IDH1 knockdown viability, ATP luminescence, 48 h; actives 2% (n = 360,000); Potency, µM (top dose mostly 46.1 µM), without a hit: at the top dose activity, negative = toxicity, most hits filed as cytotoxic;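 note: 0% = DMSO wells and -100% = cell-free medium wells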
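Using the IDH1-knockdown HT-1080 line run in the same batch and compound series as the NT line, viability after 48 h at 37 °C was determined by CellTiter-Glo luminescence and expressed as % activity.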
ATXN2 expr inh = reduces ATXN2 reporter expression in HEK-293 cells; AID 1745845; HEK-293 ATXN2-luciferase reporter, luminescence, 24 h; actives 0.72% (n = 360,000); Potency, µM (series often up to 57 µM), without a hit: top-dose activity change, negative = inhibition, actives largely listed as inhibitors; note: % is set by controls: 0 for no effect and ±100 for the full control effect; nearly all actives have a fitted effect of over 55% in size
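ATXN2-luciferase reporter cells (luciferase flanked by upstream and downstream ATXN2 gene portions) were treated 24 h at 37 °C with compounds at up to 57 uM. SteadyGlo luminescence gave expression; GF-AFC fluorescence gave viability.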
HepG2 tox = HepG2 cytotoxicity, counter-screen for TGF-b inhibitors; HepG2 CAGA-GFP viability, ATP luminescence, 18 h; Potency, µM (top dose mostly 46.1 µM), inactives show top-dose activity change, negative = cytotoxicity, most hits filed as cytotoxic; actives 0.76% (n = 410,000); AID 588856
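CellTiter-Glo luminescence gave cytotoxicity after 18 hours at 37 degrees C. The cells were HepG2 CAGA-GFP in 1% FBS DMEM, stimulated with 500 pg/mL TGF-beta after compound addition. %Activity was normalised to no-cell wells (complete cell-killing) and DMSO (no toxicity), and curves were fitted and classified.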
TGFb SMAD3 inh = inhibitors of TGF-b signaling; HepG2 CAGA-GFP TGF-b/SMAD3 reporter, GFP fluorescence, 18 h; TGF-beta stimulated, 500 pg/mL final; Potency, µM (titrated, usually from 46.1 µM), without a hit: at the highest dose activity, negative = inhibition, actives largely listed as inhibitors; actives 1.2% (n = 410,000); note: % is set by controls: 0 for no effect and ±100 for the full control effect; nearly all actives have a fitted effect of over 65% in size
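Cell-based qHTS in HEPG2 carrying a CAGA-GFP Smad reporter; compounds added before 500 pg/mL final TGF-beta, 18 h incubation at 37 degrees C, GFP fluorescence quantified per cell by imaging cytometry.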
S2 tox = cell viability loss in ATXN counter-screen; AID 651635; Potency, µM (top dose mostly 56.7 µM), usual class: cytotoxic; actives 0.49% (n = 400,000); S2 cells (HEK-293 line with an ATXN2-luciferase reporter) viability, CellTiter-Fluor protease fluorescence, 24 h; note: nearly all actives have a fitted effect of over 40% in size
HT1080NT lethal = kills 2HG-producing HT-1080-NT fibrosarcoma cells. AID 686970. HT-1080-NT fibrosarcoma viability, CellTiter-Glo ATP luminescence, 48 h. Potency, µM (top dose mostly 46.1 µM), without a hit: top-dose activity, negative = less viability, actives largely listed as cytotoxic. actives 1.6% (n = 360,000);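 note: NT is the 2HG producing partner of a matched IDH1 knockdown line; 0% = DMSO-treated cells and -100% = media-only wells without cells; nearly all actives have a fitted effect of over 55% in size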
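Compounds were tested in concentration-response format on HT-1080-NT cells for 48 hours at 37 degrees C. Cell viability came from CellTiter-Glo luminescence; curves were classified by r2, response magnitude and activity.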
Numbers without * were called inactive. Calls come from the whole dose curve; as a rule, active = well fitted curve in the direction sought with a large enough effect; inconclusive = small, poorly fitted or top-dose-only effect, or another doubt; inactive = no such curve, though single readings can be large; an effect the other way counts as inactive or inconclusive. Potency is the fitted concentration of half-maximal effect.

Screening COc1ccc(-n2nc3c(N4CCC(C(=O)NCc5cccc(F)c5)CC4)nnc(C)c3c2C)cc1 returned ATXN2 expr inh inconclusive, HepG2 tox 15.8µM*, TGFb SMAD3 inh 10µM* and S2 tox inconclusive.
Cc1cccc(OCCC(=O)NO)c1 was read as HT1080 IDH1KD tx -13.8% and HT1080NT lethal inconclusive.
Screening COc1cccc(/C=N/NC(=O)C[n+]2ccccc2)c1O returned HT1080 IDH1KD tx -1.0%, ATXN2 expr inh 17.0%, HepG2 tox -22.4%, TGFb SMAD3 inh 0.4%, S2 tox inactive and HT1080NT lethal 0.8%.
Screening CCO[C@H](Cc1ccc(OCCc2ccc(OS(C)(=O)=O)cc2)cc1)C(=O)O returned ATXN2 expr inh 15.9% and S2 tox inactive.
For CCOc1cc(/C=C2/C(=O)ON=C2C)ccc1OCc1ccccc1F the results were HT1080 IDH1KD tx inconclusive, ATXN2 expr inh inconclusive, HepG2 tox 15.8µM*, TGFb SMAD3 inh inconclusive, S2 tox inconclusive and HT1080NT lethal -29.7%.
CCOc1ccc(-c2n[nH]c(C)c2Oc2ccc(OC)cc2)c(O)c1 was read as HT1080 IDH1KD tx inconclusive, ATXN2 expr inh -21.2%, HepG2 tox 12.6µM*, TGFb SMAD3 inh inconclusive, S2 tox inactive and HT1080NT lethal inconclusive.
Screening CC[C@H](C)Cc1cn([C@@H](CCCCN)C(=O)NCCCCCCCCCCC(=O)N2CCNCC2)nn1 returned HT1080 IDH1KD tx 5.2%, ATXN2 expr inh 2.4%, HepG2 tox -2.1%, TGFb SMAD3 inh 19.1%, S2 tox inactive and HT1080NT lethal 3.7%.
For COc1ccc(/C=C2\SC(=S)N(CCC(=O)N3CCOCC3)C2=O)cc1 the results were HT1080 IDH1KD tx 15.2%, ATXN2 expr inh 97.7%, HepG2 tox 0.6%, TGFb SMAD3 inh -2.1%, S2 tox 0.199µM* and HT1080NT lethal 3.5%.
`CN(C)C(=O)c1ccc(NC(=O)Cn2nnnc2-c2ccccc2F)cc1` gave HepG2 tox 4.4% and TGFb SMAD3 inh -11.4%.
Screening C[C@@]12C(C[C@H](O)[C@@]34C[C@@H](CCC13)[C@@H](CO)C4=O)[C@](C)(C(=O)O)CC[C@@H]2O (some centres not stated) returned HT1080 IDH1KD tx inconclusive, ATXN2 expr inh -16.8%, HepG2 tox -0.3%, TGFb SMAD3 inh -17.2%, S2 tox inactive and HT1080NT lethal 29.1µM*.
Cc1ccc(C)c(Nc2nn3c(=O)c4ccc(C(=O)NCCc5ccccc5)cc4nc3s2)c1 was read as ATXN2 expr inh 3.9%, HepG2 tox -1.6%, TGFb SMAD3 inh 11.0% and S2 tox inactive.
For CCN1CCN(Cc2ccc(NC(=O)c3ccc(C)c(NC(=O)c4cc(-c5ccc(Br)cc5)n[nH]4)c3)cc2C(F)(F)F)CC1 the results were HT1080 IDH1KD tx -26.3%, ATXN2 expr inh 31.6µM*, HepG2 tox -96.4%, TGFb SMAD3 inh inconclusive, S2 tox 25.1µM* and HT1080NT lethal -17.5%.
Screening CC(N)c1csc(NC(=O)c2cc(C(C)(C)C)nn2Cc2ccccc2)n1 (configuration not stated) returned HT1080 IDH1KD tx inconclusive, ATXN2 expr inh inconclusive, HepG2 tox -98.9%, TGFb SMAD3 inh 22.4µM*, S2 tox inactive and HT1080NT lethal 18.4µM*.
CC(=Nc1ccccc1)C1=C(O)C(Cc2ccc(F)cc2)NC1=O (configuration not stated) was read as HT1080 IDH1KD tx 2.59µM*, HepG2 tox -28.8%, TGFb SMAD3 inh -17.1%, S2 tox inconclusive and HT1080NT lethal 2.59µM*.
`Cn1c2ccccc2c2cc(/C=N/NC(=O)c3ccccc3F)ccc21` gave HT1080 IDH1KD tx 18.4µM*, ATXN2 expr inh 0.0%, HepG2 tox -23.5%, TGFb SMAD3 inh -2.5%, S2 tox inactive and HT1080NT lethal inconclusive.
